Assay results reported in PubChem BioAssay.
Active and inactive are the calls of the source.

Experiments:
[1] = binders of probe aFSTL3 on microarray, primary screen, stem cell growth factor project, biochemical, small-molecule microarray, fluorescence 635/667 (AID 1064); conditions: higher = more signal;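 further: measures binding of the biotinylated anti-FSTL3 antibody to printed compounds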
[2] = binders from COS7 lysate, DM2A8 probe, primary screen, torsin A project, cell lysate, small-molecule microarray, fluorescence 635/667 (AID 1065); conditions: higher = more signal, COS7 lysate expressing mutant human TOR1A
[3] = binders of probe aFGF2 on microarray, primary screen, stem cell growth factor project, biochemical, small-molecule microarray, fluorescence 635/667 (AID 1067); conditions: higher = more signal;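 further: measures binding of biotinylated aFGF2 protein to printed compounds on slides; z-score merges feature fluorescence and signal-to-noise across triplicate slides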
[4] = binders of probe aFGF10 on microarray, primary screen, stem cell growth factor project, biochemical, small-molecule microarray, fluorescence 635/667 (AID 1071); conditions: higher = more signal;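 further: score merges 667 nm spot intensity and signal to noise from triplicate slides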
[5] = molecular target: Neurogenic locus notch homolog protein 2 (Homo sapiens) (UniProt Q04721); test: Notch2 binders on small-molecule microarrays, primary screen, biochemical, small-molecule microarray, 635 nm fluorescence, stem cell growth factors (AID 1073); conditions: Notch2 binding, higher = more signal
Neurogenic locus notch homolog protein 2 (Homo sapiens), sequence (Q04721 whole entry, looked up, canonical isoform): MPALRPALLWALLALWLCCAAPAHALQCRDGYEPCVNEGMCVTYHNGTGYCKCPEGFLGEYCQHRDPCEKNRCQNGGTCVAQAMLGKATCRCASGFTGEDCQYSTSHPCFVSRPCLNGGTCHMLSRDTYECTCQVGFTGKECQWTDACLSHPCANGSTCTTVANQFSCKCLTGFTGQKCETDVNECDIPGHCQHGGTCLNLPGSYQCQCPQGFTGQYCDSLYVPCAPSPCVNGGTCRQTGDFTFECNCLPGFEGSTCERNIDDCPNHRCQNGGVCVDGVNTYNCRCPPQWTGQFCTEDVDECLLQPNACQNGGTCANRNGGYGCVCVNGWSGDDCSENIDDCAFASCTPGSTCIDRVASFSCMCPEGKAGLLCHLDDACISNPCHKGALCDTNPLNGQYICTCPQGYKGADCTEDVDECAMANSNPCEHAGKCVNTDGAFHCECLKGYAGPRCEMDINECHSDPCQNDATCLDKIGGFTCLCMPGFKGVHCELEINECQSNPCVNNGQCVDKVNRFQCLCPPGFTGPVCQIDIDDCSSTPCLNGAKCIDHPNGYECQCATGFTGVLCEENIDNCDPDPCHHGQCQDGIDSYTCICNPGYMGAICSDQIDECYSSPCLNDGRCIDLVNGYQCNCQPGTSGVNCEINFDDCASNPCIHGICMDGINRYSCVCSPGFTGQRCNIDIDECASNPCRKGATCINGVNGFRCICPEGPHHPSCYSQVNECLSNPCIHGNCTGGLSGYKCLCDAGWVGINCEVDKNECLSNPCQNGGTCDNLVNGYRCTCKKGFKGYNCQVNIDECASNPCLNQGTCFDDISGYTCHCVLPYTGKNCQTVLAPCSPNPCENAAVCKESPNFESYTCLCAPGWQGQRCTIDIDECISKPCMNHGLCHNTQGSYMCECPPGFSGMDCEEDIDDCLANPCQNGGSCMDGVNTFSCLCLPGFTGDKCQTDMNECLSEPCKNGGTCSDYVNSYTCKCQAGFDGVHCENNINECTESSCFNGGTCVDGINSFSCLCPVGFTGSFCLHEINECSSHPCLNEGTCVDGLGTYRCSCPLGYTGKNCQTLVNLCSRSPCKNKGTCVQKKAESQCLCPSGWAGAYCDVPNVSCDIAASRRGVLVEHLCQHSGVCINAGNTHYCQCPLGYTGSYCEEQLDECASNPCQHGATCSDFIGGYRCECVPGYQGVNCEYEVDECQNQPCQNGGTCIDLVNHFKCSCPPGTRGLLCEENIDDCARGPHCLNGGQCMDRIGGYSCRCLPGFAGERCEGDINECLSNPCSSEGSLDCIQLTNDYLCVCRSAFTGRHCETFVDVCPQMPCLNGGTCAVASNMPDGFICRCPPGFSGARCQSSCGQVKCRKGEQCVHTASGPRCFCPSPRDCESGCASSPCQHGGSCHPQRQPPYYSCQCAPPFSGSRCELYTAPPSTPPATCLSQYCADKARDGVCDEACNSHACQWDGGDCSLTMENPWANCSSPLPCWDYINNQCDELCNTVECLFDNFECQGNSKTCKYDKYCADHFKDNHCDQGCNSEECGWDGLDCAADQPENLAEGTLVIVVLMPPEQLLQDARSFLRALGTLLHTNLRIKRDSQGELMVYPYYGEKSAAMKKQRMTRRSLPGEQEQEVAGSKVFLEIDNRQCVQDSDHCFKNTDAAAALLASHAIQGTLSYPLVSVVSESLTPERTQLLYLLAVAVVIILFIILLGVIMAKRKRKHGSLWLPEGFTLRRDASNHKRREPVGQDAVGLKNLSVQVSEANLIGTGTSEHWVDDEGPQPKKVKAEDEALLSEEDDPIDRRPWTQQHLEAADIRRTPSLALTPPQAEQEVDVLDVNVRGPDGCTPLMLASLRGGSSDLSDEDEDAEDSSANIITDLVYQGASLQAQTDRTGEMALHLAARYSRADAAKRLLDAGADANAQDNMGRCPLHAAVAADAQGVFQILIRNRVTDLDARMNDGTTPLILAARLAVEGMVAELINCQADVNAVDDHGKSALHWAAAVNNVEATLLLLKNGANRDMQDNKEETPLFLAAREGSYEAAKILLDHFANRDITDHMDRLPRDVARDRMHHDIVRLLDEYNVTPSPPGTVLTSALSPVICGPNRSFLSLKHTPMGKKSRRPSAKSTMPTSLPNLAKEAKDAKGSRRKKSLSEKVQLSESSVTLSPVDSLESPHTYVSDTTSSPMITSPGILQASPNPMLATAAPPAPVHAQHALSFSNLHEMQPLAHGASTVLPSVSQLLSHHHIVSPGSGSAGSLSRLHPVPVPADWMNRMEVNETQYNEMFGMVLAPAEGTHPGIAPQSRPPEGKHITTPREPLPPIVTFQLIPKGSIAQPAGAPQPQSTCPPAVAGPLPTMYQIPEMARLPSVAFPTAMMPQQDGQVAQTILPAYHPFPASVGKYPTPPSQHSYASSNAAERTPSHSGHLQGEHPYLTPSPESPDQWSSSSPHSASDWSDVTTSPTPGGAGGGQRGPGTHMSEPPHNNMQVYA

[6] = molecular target: Pro-neuregulin-1, membrane-bound isoform (Homo sapiens) (UniProt Q02297); test: NRG1 binders on small-molecule microarrays, primary screen, psychiatric disease protein project, biochemical, small-molecule microarray, fluorescence 635/667 (AID 1075); conditions: NRG1 binding, 635 nm fluorescence, higher = more signal;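 further: score combines 667 nm spot fluorescence with signal to noise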
Pro-neuregulin-1, membrane-bound isoform (Homo sapiens), sequence (Q02297 whole entry, looked up, the tested form may be a part, canonical isoform): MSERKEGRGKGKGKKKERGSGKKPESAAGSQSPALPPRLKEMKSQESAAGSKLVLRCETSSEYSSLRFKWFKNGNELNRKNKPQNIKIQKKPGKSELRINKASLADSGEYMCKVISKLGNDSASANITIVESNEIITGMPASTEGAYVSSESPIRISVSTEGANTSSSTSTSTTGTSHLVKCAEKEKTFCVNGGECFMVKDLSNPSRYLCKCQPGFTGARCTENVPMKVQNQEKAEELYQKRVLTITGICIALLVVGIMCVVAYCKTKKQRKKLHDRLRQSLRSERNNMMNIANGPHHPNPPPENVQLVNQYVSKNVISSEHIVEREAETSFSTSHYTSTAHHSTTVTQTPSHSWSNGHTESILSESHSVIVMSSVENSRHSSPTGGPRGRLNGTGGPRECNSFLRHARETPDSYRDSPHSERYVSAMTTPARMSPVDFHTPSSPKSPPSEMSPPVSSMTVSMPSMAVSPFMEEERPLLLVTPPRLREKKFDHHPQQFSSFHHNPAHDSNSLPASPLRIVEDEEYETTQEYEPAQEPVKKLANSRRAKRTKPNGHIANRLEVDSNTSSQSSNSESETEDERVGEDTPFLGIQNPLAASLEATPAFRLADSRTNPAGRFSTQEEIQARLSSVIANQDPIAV

[7] = tested on: Neuregulin-1 EGF-like domain; test: binders of neuregulin-1 EGF-like domain, primary screen, biochemical, small-molecule microarray, 635 nm fluorescence (AID 1081); conditions: small-molecule microarray binding, higher = more signal;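 further: binding of the protein to compounds printed on small-molecule microarray slides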
[8] = FRG1 promoter luciferase signal modulators, primary screen, FRG1 inhibition for FSHD, cell-based, C2C12 myotubes, firefly/Renilla luciferase, luminescence (AID 1084); conditions: higher = more signal, called active from +8 up or from −8 down
[9] = binders of probe aFST on microarray, primary screen, stem cell growth factor project, biochemical, small-molecule microarray, fluorescence 635/667 (AID 1086); conditions: higher = more signal;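 further: score merges 667 nm fluorescence with signal-to-noise of each printed compound spot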
[10] = binders of probe aHhip on microarray, primary screen, stem cell growth factor project, biochemical, small-molecule microarray, fluorescence 635/667 (AID 1087); conditions: higher = more signal;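 further: score merges spot fluorescence at 667nm with spot signal to noise ratio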
[11] = tested on: PRMT1 (protein arginine N-methyltransferase 1); test: PRMT1 binders on small-molecule microarrays, primary screen, biochemical, small-molecule microarray, 635 nm fluorescence (AID 1088); conditions: small-molecule microarray binding, higher = more signal;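 further: binding of Prmt1 protein to compounds spotted on small-molecule microarray slides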
[12] = yeast growth modulation, basal conditions, primary screen, YJM789 clinical isolate, OD600, 24 h (AID 1089);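 further: growth of clinical yeast isolate S. cerevisiae YJM 789 seeded 1000 cells per well; test concentration not given here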; conditions: S. cerevisiae YJM789 growth, higher = more signal, called active from +8 up or from −8 down
[13] = fission yeast growth modulation, primary screen, strain 972, OD600, 24 h, no modulator (AID 1090);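 further: basal condition with compound alone and no growth modifier present; test concentration not given here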; conditions: S. pombe 972 growth, higher = more signal, called active from +8 up or from −8 down
[14] = S. cerevisiae growth modulation with rapamycin, primary screen, strain BY4716, OD600, 96 h (AID 1091); conditions: higher = more signal, called active from +8 up or from −8 down; further: test concentration not given here
[15] = molecular target: Torsin-1A-interacting protein 2 (Homo sapiens) (UniProt Q8NFQ8); test: LULL1 binders on small-molecule microarray, primary screen, cell lysate, human LULL1 lysate, 635/667 nm fluorescence (AID 1092); conditions: hLULL1 lysate binding, 635 nm fluorescence, higher = more signal;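 further: probe is lysate of COS7 cells overexpressing human LULL1; score merges per-feature 667 nm fluorescence with signal-to-noise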
Torsin-1A-interacting protein 2 (Homo sapiens), sequence (Q8NFQ8 whole entry, looked up): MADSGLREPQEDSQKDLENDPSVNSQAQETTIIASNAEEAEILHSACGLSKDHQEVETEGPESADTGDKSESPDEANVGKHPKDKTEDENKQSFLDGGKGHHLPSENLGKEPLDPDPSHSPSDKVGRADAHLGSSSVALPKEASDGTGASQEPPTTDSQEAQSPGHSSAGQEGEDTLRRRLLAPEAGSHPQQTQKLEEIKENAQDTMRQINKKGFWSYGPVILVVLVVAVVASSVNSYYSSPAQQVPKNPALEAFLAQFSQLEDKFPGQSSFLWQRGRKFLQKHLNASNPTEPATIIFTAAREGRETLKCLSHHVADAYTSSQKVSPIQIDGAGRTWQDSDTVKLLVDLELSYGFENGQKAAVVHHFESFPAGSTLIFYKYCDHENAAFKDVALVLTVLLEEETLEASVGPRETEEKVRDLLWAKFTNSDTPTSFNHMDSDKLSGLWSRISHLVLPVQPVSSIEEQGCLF

[16] = E. coli growth modulation, two-sided OD650, primary screen, E. coli filamentation project, strain DRC41, 24 h (AID 1093); conditions: OD650, 24 h, higher = more signal, called active from +8 up or from −8 down;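 further: MC1000 strain lacking acrAB efflux and sulA so SOS filamentation is blocked; test concentration not given here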
[17] = small-molecule microarray binders of probe aLefty2, primary screen, biochemical, biotinylated probe, 635/667 nm fluorescence (AID 1094); conditions: higher = more signal;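 further: score merges spot fluorescence near 667 nm with spot signal-to-noise ratio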
[18] = tested on: Noggin (protein binding on small-molecule microarray); test: Noggin binders on small-molecule microarray, primary screen, biochemical, 635/667 nm fluorescence (AID 1095); conditions: 635 nm fluorescence, higher = more signal;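 further: score merges 667 nm feature fluorescence with signal to noise over triplicate slides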
[19] = molecular target: Neurogenic locus notch homolog protein 3 (Homo sapiens) (UniProt Q9UM47); test: NOTCH3 binders on small-molecule microarray, primary screen, biochemical, 635/667 nm fluorescence (AID 1096); conditions: NOTCH3 binding, 635 nm fluorescence, higher = more signal
[20] = small-molecule microarray binders of probe aEGFR, primary screen, biochemical, biotinylated probe, 635/667 nm fluorescence (AID 1097); conditions: higher = more signal;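 further: probe is a biotinylated anti-EGFR antibody binding compounds printed on slides; score combines fluorescence near 667 nm and signal to noise of each spot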

Structure (SMILES)	composite z-score [1]	composite z-score [2]	composite z-score [3]	composite z-score [4]	composite z-score [5]	composite z-score [6]	composite z-score [7]	z-score [8]	composite z-score [9]	composite z-score [10]	composite z-score [11]	z-score [12]	z-score [13]	z-score [14]	composite z-score [15]	z-score [16]	composite z-score [17]	composite z-score [18]	composite z-score [19]	composite z-score [20]
COc1ccc([Si](C)(C)[C@H]2[C@H](CC(=O)N3Cc4ccccc4C[C@H]3CO)O[C@@]3(C(=O)N(C)c4c(Br)cc(C)cc43)[C@@H]2C)cc1	-0.0669	0.403	-0.119	0.333	0.363	1.05	1.11	-4.4 (inactive)	0.334	-0.132	1.54	0.344 (inactive)	0.788 (inactive)	5.53 (inactive)	0.986	-0.498 (inactive)	-0.0631	1.42	1.09	-0.0828
COCCCNC(=O)[C@@H]1c2ccccc2C(=O)N(Cc2ccc(OC(F)(F)F)cc2)[C@H]1c1ccc(CO)cc1	-0.388	0.0383	0.015	0.235	0.329	0.244	0.617	-0.228 (inactive)	0.541	1.03	1.34	-0.975 (inactive)	-0.153 (inactive)	-0.97 (inactive)	2.36	-0.518 (inactive)	-0.0687	0.489	0.554	-0.0949
CN(C)CCCC[C@@H]1NC(=O)[C@@H]2C[C@H](C(=O)NCCCCCCNC(=O)CS)[C@H](c3ccc(O)cc3)N2C1=O	-0.195	0.991	-0.0959	0.204	0.262	0.133	0.975	0.133 (inactive)	-0.114	-0.0645	1.33	-0.378 (inactive)	-0.472 (inactive)	0.0236 (inactive)	2.79	-0.744 (inactive)	-0.269	1.13	0.65	0.123
C=C(COC)C(=O)CC[C@@H](OC(=O)c1ccccc1-c1ccccc1C(=O)O)c1ccc(OCCO)cc1	-0.209	0.487	-0.132	-0.252	-0.638	-0.335	0.685	2.6 (inactive)	-0.0463	-0.0994	1.39	-0.656 (inactive)	-0.943 (inactive)	-0.856 (inactive)	0.886	0.315 (inactive)	-0.0341	1.26	0.505	-0.139
O=C(NCC(O)CO)[C@@]1(CCS(=O)(=O)c2ccccc2)N=C(c2ccc(OCCCO)cc2)O[C@H]1c1ccccc1 (stereo not given in full)	0.715	0.965	0.123	0.223	0.429	1.96	1.33	2.37 (inactive)	0.544	0.0302	0.845	-0.717 (inactive)	-0.908 (inactive)	-0.163 (inactive)	3.56	-0.328 (inactive)	0.471	-0.562	-0.196	0.144
CC1CC/C=C\[C@H]2OC34C=CCN(C(C)(C)C)C(=O)[C@H]3N(CCCO)C(=O)[C@@H]4C2C(=O)O1 (stereo not given in full)	0.142	-0.0052	-0.0063	0.716	-0.858	0.647	1.28	-0.281 (inactive)	0.182	-0.169	-0.672	0.884 (inactive)	0.743 (inactive)	1.14 (inactive)	1.86	0.545 (inactive)	-0.214	-0.556	-0.281	-0.249
CCOC(=O)c1cn(C[C@H](Cc2ccccc2)NC(=O)N[C@H](CO)CCc2oc(C(C)=O)c(C(=O)OC)c2C(=O)OC)nn1	-0.562	-0.0438	-0.101	1.09	1.47	0.553	1.39	0.872 (inactive)	0.863	-0.0383	1.54	0.511 (inactive)	-0.342 (inactive)	0.018 (inactive)	1.36	-0.616 (inactive)	-0.0615	1.15	1.08	0.272
O=C1C[C@]2(c3ccc([N+](=O)[O-])cc3)C(=O)N(C3CC3)c3cc(CO)ccc3[C@H]2N1C1CCCCC1	-0.351	-0.124	-0.164	0.097	-0.0343	-0.123	-0.0608	0.413 (inactive)	-0.0927	-0.236	0.788	0.0359 (inactive)	0.389 (inactive)	-1.04 (inactive)	1.2	0.221 (inactive)	-0.171	-0.533	-0.105	-0.0656
COC(=O)[C@@]1(Cc2ccccc2)[C@H]2c3cc(C(=O)N4CCCC4)n(Cc4ccc(OC)c(OC)c4)c3C[C@H]2CN1C(=O)c1ccccc1	0.439	0.411	0.141	0.605	1.77	2.16	1.4	0.626 (inactive)	1.88	0.857	0.632	0.49 (inactive)	1.06 (inactive)	1.45 (inactive)	3.5	-0.0046 (inactive)	0.666	0.0245	1.14	0.403
CCCCN1CC=CC23O[C@@H]4/C=C\CCCOC(=O)C4[C@H]2C(=O)N(C(CO)C(C)C)[C@@H]3C1=O (stereo not given in full)	-0.1	0.0253	-0.101	0.728	-0.185	-0.164	1.47	0.723 (inactive)	-0.228	-0.236	-0.385	0.383 (inactive)	-0.74 (inactive)	0.0577 (inactive)	0.601	-0.714 (inactive)	-0.165	-0.21	-0.754	0.371
COCCOC(=O)N1C(=O)[C@@]2(c3cc(C#CCC(C(=O)OC)C(=O)OC)ccc31)[C@H](C(=O)Nc1nc3ccccc3s1)[C@H]1C(=O)O[C@H](c3ccccc3)[C@H](c3ccccc3)N1[C@@H]2c1ccc(O)cc1	-0.566	0.304	0.412	0.742	1.45	0.158	1.3	0.203 (inactive)	0.805	0.314	1.53	1.42 (inactive)	0.431 (inactive)	1.16 (inactive)	2.51	0.28 (inactive)	0.0085	0.92	1.04	0.107
NC(=O)NCC#Cc1ccc2c(c1)[C@]1(C(=O)N2)[C@H](c2ccc(OCCO)cc2)N2[C@H](c3ccccc3)[C@H](c3ccccc3)OC(=O)[C@H]2[C@@H]1C(=O)NC[C@H](O)c1ccccc1	-0.142	-0.329	-0.0586	0.029	0.322	0.577	-0.164	-0.0847 (inactive)	0.103	-0.134	0.26	2.87 (inactive)	1.98 (inactive)	3.9 (inactive)	0.741	2.55 (inactive)	0.0041	0.565	-0.311	-0.141
O=C1O[C@H](c2ccccc2)[C@H](c2ccccc2)N2[C@H]1[C@@H](C(=O)O)[C@]1(C(=O)Nc3ccc(C#CCCO)cc31)[C@H]2c1ccc(OCCO)cc1	0.282	1.12	-0.12	0.826	0.89	1.86	1.28	-0.708 (inactive)	0.101	0.189	0.862	0.19 (inactive)	-0.428 (inactive)	-0.502 (inactive)	1.98	1.71 (inactive)	0.547	0.452	0.105	-0.0304
COc1ccccc1CN1C(=O)c2ccccc2[C@](Cc2ccccc2I)(C(=O)NCC(C)C)[C@@H]1c1ccc(CO)cc1	1.21	0.204	-0.0049	-0.452	-0.396	1.2	1.15	-2.55 (inactive)	0.0126	0.142	1.33	-0.747 (inactive)	-0.652 (inactive)	0.0134 (inactive)	2.11	2.2 (inactive)	0.103	-0.371	0.139	-0.0721
COC(=O)[C@@]1(Cc2ccccc2)N=C(c2ccc(OCCCO)cc2)O[C@H]1c1ccccc1CN=[N+]=[N-]	0.261	0.0296	-0.0529	0.0585	0.33	1.02	0.666	-2.6 (inactive)	0.226	-0.41	1.55	-0.605 (inactive)	-0.129 (inactive)	29.9 (active)	2.27	1.62 (inactive)	-0.0747	1.05	0.129	0.0267
COCCCNC(=O)[C@@]1(Sc2ccc(C)cc2)CC(=O)N(Cc2ccccc2C(F)(F)F)[C@@H]1c1ccc(CO)cc1I	1.21	-0.204	-0.132	-2.12	-1.8	1.17	-0.823	-0.903 (inactive)	-0.228	-0.132	0.242	-0.394 (inactive)	-1.05 (inactive)	0.461 (inactive)	1.08	0.217 (inactive)	0.0245	-2.51	-1.4	-0.203
CC(C)=CCCC(C)=CC(O)C1C=CC2C(=O)NC(=O)C2N1Nc1ccc(Cl)cc1Cl (stereo not given)	0.235	0.401	0.234	0.214	0.933	1.86	0.915	1.89 (inactive)	0.901	0.0373	0.258	-0.835 (inactive)	-4.51 (inactive)	0.279 (inactive)	2.31	-2.06 (inactive)	0.17	-0.218	0.845	-0.0904
COc1cc(C(O)C2C=CC3C(=O)N(c4ccccc4)C(=O)C3N2Nc2ccccc2F)cc(OC)c1OC (stereo not given)	-0.0643	0.155	0.0253	0.935	1.64	1.93	1.29	1.26 (inactive)	0.612	0.252	1.54	0.785 (inactive)	0.578 (inactive)	1.32 (inactive)	3.58	-0.629 (inactive)	0.122	0.334	1.09	-0.027
COc1ccc([Si](C)(C)[C@H]2[C@H](CC(=O)N3CCC[C@H]3CO)O[C@@]3(C(=O)N(Cc4ccc(N5CCCCC5=O)cc4)c4ccccc43)[C@@H]2C)cc1	-0.35	0.227	-0.0494	0.671	0.565	1.33	1.12	-4.24 (inactive)	0.536	0.0373	1.54	-0.398 (inactive)	0.591 (inactive)	-0.801 (inactive)	2.51	2.32 (inactive)	-0.18	1.41	1.06	-0.0531
